In PubChem BioAssay (Tox21):
Inconclusive results are not listed. A call without a number means that no potency is given here. Activity calls are given as the source filed them. The call rests on the fitted dose curve; in most records, active means well fitted curve in the direction sought with a large enough effect in the repeat runs; inconclusive means weak or mixed curves; inactive means no such curve, though single readings can be large; an effect the other way counts as inactive or inconclusive. Starred links: 1 amine or outer side, 2 acyl side, 3 side chain; linkers in the order of their positions; H or OH if unused. Positions of bridges follow the written chain, without caps; N, C: chain ends. Non-standard residues stand in square brackets, D forms with d. Residues, ends and D or L forms follow the SMILES beside them. *: point of attachment. X5 = NC1=N[C@@H]([C@H](N[*:1])C(=O)[*:2])C[C@H](O)N1; ΔAla(Z-3-ureido) = NC(=O)N/C=C(\N)C(=O)O; β3hOrn = NCCC[C@H](N)CC(=O)*; Dap = NC[C@H](N)C(=O)O

Legend:
[1] = qHTS assay to identify small molecule antagonists of the glucocorticoid receptor (GR) signaling pathway - cell viability counter screen (AID 720693); further: nearly all actives have a fitted effect of over 55% in size
[2] = qHTS assay for identifying genotoxic compounds that show differential cytotoxicity against isogenic chicken DT40 cell lines with known DNA damage response pathways - wild type cell line (AID 743012); further: nearly all actives have a fitted effect of over 60% in size
Procedure, shortened: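 Cytotoxicity in repair-proficient parental chicken DT40 cells serves as the comparator for Rad54/Ku70- and Rev3-deficient lines. Cells were exposed to compounds for 40 h at 37 C/5% CO2, and ATP-based luminescence (CellTiter-Glo) measured viability.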

[3] = qHTS assay for identifying genotoxic compounds that show differential cytotoxicity against isogenic chicken DT40 cell lines with known DNA damage response pathways - Rev3 mutant cell line (AID 743014); further: nearly all actives have a fitted effect of over 55% in size
[4] = qHTS assay for identifying genotoxic compounds that show differential cytotoxicity against isogenic chicken DT40 cell lines with known DNA damage response pathways - Rad54/Ku70 mutant cell line (AID 743015); further: nearly all actives have a fitted effect of over 60% in size
[5] = qHTS assay to identify small molecule antagonists of the androgen receptor (AR) signaling pathway - cell viability counter screen (AID 743033; further: nearly all actives have a fitted effect of over 45% in size)
[6] = qHTS assay to identify small molecule antagonists of the androgen receptor (AR) signaling pathway using the MDA cell line - cell viability counter screen (AID 743041; further: nearly all actives have a fitted effect of over 45% in size)
Procedure, shortened: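 qHTS viability read-out; MDA-kb2 AR-luc; R1881-stimulated; 16 h exposure at 37C, 0% CO2; CellTiter-Fluor, 30 min; fluorescence intensity.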
Potency means the concentration at half of the fitted maximal effect.

| SMILES | Potency [1] | Potency [2] | Potency [3] | Potency [4] | Potency [5] | Potency [6] |
| --- | --- | --- | --- | --- | --- | --- |
| COC(=O)CCC(=O)CN | inactive | inactive | inactive | inactive | inactive | inactive |
| COC(=O)C1=C(C#N)NC(C)=C(C(=O)OC(C)C)C1c1cccc([N+](=O)[O-])c1 (centres undefined) | inactive | 13.3 µM (active) | 23.7 µM (active) | 18.8 µM (active) | inactive | inactive |
| c1cnc2cc3c(cc2n1)[C@@H]1CNC[C@H]3C1 | inactive | inactive | inactive | inactive | inactive | inactive |
| OC1OC[C@@H](O)[C@H](O)[C@@H]1O (some centres undefined) | inactive | inactive | inactive | inactive | inactive | inactive |
| CCCC(=O)O[C@]1(C(=O)COC(=O)CC)[C@@H](C)C[C@H]2[C@@H]3CCC4=CC(=O)C=C[C@]4(C)[C@@]3(F)[C@@H](O)C[C@@]21C | inactive | 29.8 µM (active) | 29.8 µM (active) | 26.6 µM (active) | inactive | inactive |
| CN1c2cc(O)c(N=NC(N)=O)cc2CC1S(=O)(=O)O (centres undefined) | inactive | inactive | inactive | inactive | inactive | inactive |
| CO/N=C(\C(=O)N[C@@H]1C(=O)N2C(C(=O)OCOC(=O)C(C)(C)C)=C(/C=C\c3scnc3C)CS[C@H]12)c1csc(N)n1 | inactive | inactive | inactive | inactive | inactive | inactive |
| CCCCCC(O)/C=C/C=O (centres undefined) | inactive | inactive | inactive | inactive | inactive | inactive |
| C[C@@H]1C/C=C/C=C/C=C/C=C/[C@H](O[C@@H]2O[C@H](C)[C@@H](O)[C@H](N)[C@@H]2O)C[C@@H]2O[C@](O)(C[C@@H](O)C[C@H]3O[C@@H]3/C=C/C(=O)O1)C[C@H](O)[C@H]2C(=O)O | inactive | inactive | inactive | inactive | inactive | inactive |
| COC1=C(C(=O)O)N2C(=O)[C@@H](NC(=O)[C@H](N)C3=CCC=CC3)[C@H]2SC1 | inactive | inactive | inactive | inactive | inactive | inactive |
| CCCCC(O)c1ccccc1 (centres undefined) | inactive | inactive | inactive | inactive | inactive | inactive |
| NS(=O)(=O)c1cc2c(cc1Cl)NC(Cc1ccccc1)NS2(=O)=O (centres undefined) | inactive | inactive | inactive | inactive | inactive | inactive |
| COC(=O)[C@@H](N)CS | inactive | inactive | inactive | inactive | inactive | inactive |
| COc1ccc(CCNC[C@H](O)c2ccc(O)cc2)cc1OC | inactive | inactive | inactive | inactive | inactive | inactive |
| O=C1N=C2SCCN2C(=O)C1Cc1ccc(Cl)cc1 (centres undefined) | inactive | inactive | inactive | inactive | inactive | inactive |
| CCCCCCCCCCCC(=O)N(CCO)CCO | inactive | 29.8 µM (active) | 26.6 µM (active) | 26.6 µM (active) | inactive | inactive |
| COc1cc(C[C@@H]2NCCc3cc(O)c(O)cc32)cc(OC)c1OC | inactive | inactive | inactive | inactive | inactive | inactive |
| CCN1C(=O)NC(c2ccccc2)C1=O (centres undefined) | inactive | inactive | inactive | inactive | inactive | inactive |
| CC(C)(S)[C@@H](N)C(=O)O | inactive | inactive | inactive | inactive | inactive | inactive |
| Cn1nnnc1SCC1=C(C(=O)O)N2C(=O)[C@@H](NC(=O)[C@H](O)c3ccccc3)[C@H]2SC1 | inactive | inactive | inactive | inactive | inactive | inactive |
| CC(=O)OC[C@H]1O[C@@H](O[C@H]2[C@H](O)[C@@H](OC(=O)c3ccccc3C(=O)O)[C@H](O)O[C@@H]2COC(C)=O)[C@H](O)[C@@H](OC(=O)c2ccccc2C(=O)O)[C@@H]1O | inactive | inactive | inactive | inactive | inactive | inactive |
| NCCC[C@H](N)CC(=O)N[C@H]1CNC(=O)[C@H]([C@H]2C[C@H](O)NC(N)=N2)NC(=O)/C(=C/NC(N)=O)NC(=O)[C@H](CO)NC(=O)[C@H](CO)NC1=O (β3hOrn-[Dap]SS[ΔAla(Z-3-ureido)][X5]; lactam 1-C) | inactive | inactive | inactive | inactive | inactive | inactive |

| SMILES | Potency [1] | Potency [2] | Potency [3] | Potency [4] | Potency [5] | Potency [6] |
| --- | --- | --- | --- | --- | --- | --- |
| CC(O)[C@@H]1NC(=O)[C@H](CCCCN)NC(=O)[C@@H](Cc2c[nH]c3ccccc23)NC(=O)[C@H](Cc2ccccc2)NC(=O)[C@@H](NC(=O)[C@H](N)Cc2ccccc2)CSSC[C@@H](C(=O)N[C@H](CO)[C@@H](C)O)NC1=O (some centres undefined) | inactive | inactive | inactive | inactive | inactive | inactive |
| COc1ccc(CC2c3cc(OC)c(OC)cc3CC[N+]2(C)CCC(=O)OCCCCCOC(=O)CC[N+]2(C)CCc3cc(OC)c(OC)cc3C2Cc2ccc(OC)c(OC)c2)cc1OC (centres undefined) | inactive | inactive | inactive | inactive | inactive | inactive |
| CC1(C)S[C@@H]2[C@H](NC(=O)Cc3ccccc3)C(=O)N2[C@H]1C(=O)O | inactive | inactive | inactive | inactive | inactive | inactive |
| CC(O)[C@@H]1NC(=O)[C@H](Cc2ccccc2)NC(=O)[C@H](C(C)O)NC(=O)[C@H](CCCCN)NC(=O)[C@H](Cc2c[nH]c3ccccc23)NC(=O)[C@H](Cc2ccccc2)NC(=O)[C@H](Cc2ccccc2)NC(=O)[C@H](CC(N)=O)NC(=O)[C@H](CCCCN)NC(=O)[C@@H](NC(=O)CNC(=O)[C@H](C)N)CSSC[C@@H](C(=O)O)NC(=O)[C@H](CO)NC1=O (some centres undefined) | inactive | inactive | inactive | inactive | inactive | inactive |
| CC(=O)O[C@H]1C[C@@H]2CC[C@@H]3[C@H](CC[C@@]4(C)[C@H]3C[C@H](N3CC[N+](C)(C)CC3)[C@@H]4OC(C)=O)[C@@]2(C)C[C@@H]1N1CC[N+](C)(C)CC1 | inactive | inactive | inactive | inactive | inactive | inactive |
| NC(=O)OCC(O)COc1ccc(Cl)cc1 (centres undefined) | inactive | inactive | inactive | inactive | inactive | inactive |
| CC(=O)Oc1c(C)cc(OCC(O)CNC(C)C)c(C)c1C (centres undefined) | inactive | inactive | inactive | inactive | inactive | inactive |
| CC(C)(C)CC(C)(C)c1cc(Cc2cc(C(C)(C)CC(C)(C)C)cc(-n3nc4ccccc4n3)c2O)c(O)c(-n2nc3ccccc3n2)c1 | inactive | inactive | inactive | inactive | inactive | inactive |
| CCNC(=O)[C@@H]1CCCN1C(=O)[C@H](CCCN=C(N)N)NC(=O)[C@H](CC(C)C)NC(=O)[C@@H](CC(C)C)NC(=O)[C@H](Cc1ccc(O)cc1)NC(=O)[C@H](CO)NC(=O)[C@H](Cc1c[nH]c2ccccc12)NC(=O)[C@H](Cc1cnc[nH]1)NC(=O)[C@@H]1CCC(=O)N1 | inactive | inactive | inactive | inactive | inactive | inactive |
| CN[C@@H]1CCc2[nH]c3ccc(C(N)=O)cc3c2C1 | inactive | inactive | inactive | inactive | inactive | inactive |
| CCOC(=O)CN[C@@H](C(=O)N1CC[C@H]1C(=O)NCc1ccc(/C(N)=N/O)cc1)C1CCCCC1 | inactive | inactive | inactive | inactive | inactive | inactive |
| CN1[C@@H]2CCC[C@H]1CC(NC(=O)c1nn(C)c3ccccc13)C2 (some centres undefined) | inactive | inactive | inactive | inactive | inactive | inactive |
| O=P(O)(O)OC[C@H](O)CO | inactive | inactive | inactive | inactive | inactive | inactive |
| CC1=C(/C=C/C(C)=C/C=C/C(C)=C/C=C/C=C(C)/C=C/C=C(C)/C=C/C2=C(C)C(=O)CCC2(C)C)C(C)(C)CCC1=O | inactive | inactive | inactive | inactive | inactive | inactive |
| CC1(C)S[C@@H]2[C@H](NC(=O)[C@H](N)c3ccccc3)C(=O)N2[C@H]1C(=O)OCOC(=O)[C@@H]1N2C(=O)C[C@H]2S(=O)(=O)C1(C)C | inactive | inactive | inactive | inactive | inactive | inactive |
| CS(=O)(=O)NC(=O)CCC/C=C\C[C@H]1C(=O)C[C@@H](O)[C@@H]1/C=C/[C@H](O)COc1ccccc1 | inactive | inactive | inactive | inactive | inactive | inactive |
| O=C1NC(=O)[C@H]2[C@@H]1[C@@H]1C=C[C@H]2C1 | inactive | inactive | inactive | inactive | inactive | inactive |
| O=C(O[C@H]1CN2CCC1CC2)N1CCc2ccccc2[C@@H]1c1ccccc1 | inactive | 11.9 µM (active) | 26.6 µM (active) | 26.6 µM (active) | inactive | inactive |
| O=C(c1cc2ccccc2o1)N1CCN(Cc2ccccc2)CC1 | inactive | 26.6 µM (active) | 29.8 µM (active) | 29.8 µM (active) | inactive | inactive |
| CC(C)CN(C[C@@H](OP(=O)(O)O)[C@H](Cc1ccccc1)NC(=O)O[C@H]1CCOC1)S(=O)(=O)c1ccc(N)cc1 | inactive | inactive | inactive | inactive | inactive | inactive |
| CCNC(=O)[C@@H]1CCCN1C(=O)[C@H](CCCN=C(N)N)NC(=O)[C@H](CC(C)C)NC(=O)[C@@H](Cc1c[nH]c2ccccc12)NC(=O)[C@H](Cc1ccc(O)cc1)NC(=O)[C@H](CO)NC(=O)[C@H](Cc1c[nH]c2ccccc12)NC(=O)[C@H](Cc1cnc[nH]1)NC(=O)[C@@H]1CCC(=O)N1 | 19 µM (active) | 0.841 µM (active) | 1.19 µM (active) | 1.06 µM (active) | 23.9 µM (active) | 11.9 µM (active) |
| CCC(C)C(C(=O)OCC[N+](C)(CC)CC)c1ccccc1 (centres undefined) | inactive | 29.8 µM (active) | 29.8 µM (active) | 26.6 µM (active) | inactive | inactive |
